Only some compounds are listed: those with a hit (about 1.5% of all), similar ones and a draw of the others.
MCL1-BIM inh: disrupts human MCL1 binding to BIM-BH3 peptide; inhibition, % at 10.9 µM; GST-MCL1 / FITC-Bim-BH3 fluorescence polarization; AID 2057; actives 0.68% (n = 320,000);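 active = inhibition above the mean inhibition of all tested compounds plus 3 SD, set per campaign, cut at about 40% in these data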;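 note: higher means more loss of mP so more displacement of Bim peptide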
GLD-1 RNA inh: GLD-1-TGE RNA interaction inhibition (C. elegans); inhibition, % at 5.96 µM; AID 2280; purified GLD-1 + fluorescein TGE RNA, fluorescence polarization; Q17339; actives 0.44% (n = 320,000);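 active = percent inhibition above a per-plate cutoff, the plate mean of test compounds plus 3 SD, cut at about 30% in these data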
BCLXL inh: Bcl-xL (human) inhibition; Q07817; actives 0.7% (n = 320,000); inhibition, % at 10.9 µM; GST-Bcl-xL / FITC-Bim BH3 peptide fluorescence polarization;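 active = inhibition above the mean of all tested compounds plus 3 SD, cutoff set per campaign, cut at about 30% in these data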;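 note: inhibitors lower millipolarization by displacing the labeled peptide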
MEX-5 binding: C. elegans MEX-5 TCR-2 RNA binding activity | MEX-5/FITC-TCR2 RNA binding, fluorescence polarization; hits give low values | actives 0.38% (n = 300,000) | Q9XUB2 | activity score (negative = inhibition of binding), % at 10 µM | AID 1832;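 active = inhibition past about -25% in most replicates, and total fluorescence under double the plate's negative control median, limit read from the data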
EBV gp42 block: blocks Epstein-Barr virus glycoprotein 42 binding; Q1HVG2; Fluorescence polarization binding assay, mP read-out; inhibition, % (tested at 21.74 µM); actives 0.42% (n = 220,000); AID 1085; in the data active = inhibition above about 50%
eLon inh: inhibitors of E. coli Lon protease; P0A9M0; purified E. coli Lon protease, fluorescence polarization; inhibition, % at 7.94 µM; actives 0.42% (n = 360,000); in the data active = inhibition above about 13%, passing the limit was not always enough
Target sequence (P0A9M0 whole entry, looked up): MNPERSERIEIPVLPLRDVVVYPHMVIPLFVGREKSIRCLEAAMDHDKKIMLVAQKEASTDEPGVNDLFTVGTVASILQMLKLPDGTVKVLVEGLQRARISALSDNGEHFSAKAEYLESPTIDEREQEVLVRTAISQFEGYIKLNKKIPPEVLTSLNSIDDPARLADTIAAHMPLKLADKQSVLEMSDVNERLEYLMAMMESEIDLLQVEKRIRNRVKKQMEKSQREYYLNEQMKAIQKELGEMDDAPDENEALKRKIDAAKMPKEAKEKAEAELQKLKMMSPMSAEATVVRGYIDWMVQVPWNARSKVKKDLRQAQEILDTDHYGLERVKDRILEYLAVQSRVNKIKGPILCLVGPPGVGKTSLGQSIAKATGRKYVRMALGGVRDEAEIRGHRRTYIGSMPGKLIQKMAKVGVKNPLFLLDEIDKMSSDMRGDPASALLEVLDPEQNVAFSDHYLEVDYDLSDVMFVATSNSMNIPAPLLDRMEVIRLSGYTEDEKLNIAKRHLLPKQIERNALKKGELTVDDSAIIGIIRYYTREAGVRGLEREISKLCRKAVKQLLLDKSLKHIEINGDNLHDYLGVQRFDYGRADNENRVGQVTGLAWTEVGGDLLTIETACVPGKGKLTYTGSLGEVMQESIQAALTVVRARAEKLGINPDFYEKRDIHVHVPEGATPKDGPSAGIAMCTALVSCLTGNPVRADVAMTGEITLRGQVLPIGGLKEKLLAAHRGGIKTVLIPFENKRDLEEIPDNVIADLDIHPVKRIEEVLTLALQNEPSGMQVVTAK
E coli Lon conf: E. coli Lon inhibition confirmation. shares compounds with eLon inh. purified E. coli Lon, fluorescence polarization. actives 31% (n = 1,400). inhibition, % at 7.94 µM; in the data active = inhibition above about 16%
Each line names hits and unclear results; the compound was inactive in the other large screens (follow-up assays come after a bar, where shown).

COc1c(O)cccc1[C@@H](O)C1CCN(CCc2ccc(F)cc2)CC1	GLD-1 RNA inh 58, BCLXL inh 41, MEX-5 binding -29, eLon inh 35 (no result: EBV gp42 block) | E coli Lon conf inactive
Cc1ccccc1OCC(=O)NNC(=O)c1ccoc1C	none (no result: MEX-5 binding, EBV gp42 block)
C=CCn1c(SCc2ccccc2F)nc2cc(C(=O)O)ccc2c1=O	none (no result: EBV gp42 block)
c1coc(-c2cnc3ccccc3n2)c1	eLon inh 35.5 (no result: MCL1-BIM inh, GLD-1 RNA inh, BCLXL inh, MEX-5 binding, EBV gp42 block) | E coli Lon conf inactive
O=C(CCNC(=O)c1ccc(Br)cc1)Nc1ccc(S(=O)(=O)N2CCOCC2)cc1	none (no result: MCL1-BIM inh, BCLXL inh, MEX-5 binding, EBV gp42 block)
CCN(CC)c1ccc(N=C2C=CC(=O)C=C2NC(C)=O)cc1	eLon inh 37.6 (no result: MCL1-BIM inh, GLD-1 RNA inh, BCLXL inh, MEX-5 binding, EBV gp42 block) | E coli Lon conf inactive
Cc1ccc(N(CC(=O)N2CCCC2)S(C)(=O)=O)c(C)c1	eLon inh 35.8 (no result: EBV gp42 block) | E coli Lon conf inactive
Cc1cc(C)c(C)c(S(=O)(=O)N2CCC(C(=O)NCCCN3CCCC3=O)CC2)c1C	none (no result: MEX-5 binding, EBV gp42 block)
COc1ccc(NC(=O)NS(=O)(=O)c2ccc(C)cc2)cn1	MEX-5 binding -49.8, eLon inh 87.5 (no result: MCL1-BIM inh, GLD-1 RNA inh, BCLXL inh, EBV gp42 block) | E coli Lon conf 28.1
CCN1CC=C2C(C#N)=C(N)C(C#N)(C#N)C(c3cc(Cl)ccc3Cl)C2C1 (configuration not stated)	MCL1-BIM inh 149.7, GLD-1 RNA inh 103.6, BCLXL inh 122.4, MEX-5 binding inconclusive, EBV gp42 block 72.5, eLon inh 27.5 | E coli Lon conf inactive
O=C(NCCCN1CCOCC1)/C(=C/c1cccs1)NC(=O)c1ccccc1	none (no result: EBV gp42 block)
Cc1ccc(CNc2ccc(O)cc2)cc1	eLon inh 20 (no result: MCL1-BIM inh, GLD-1 RNA inh, BCLXL inh) | E coli Lon conf inactive
CC(C)N1CC=C2C(C#N)=C(N)C(C#N)(C#N)C(c3ccccc3)C2C1 (configuration not stated)	MCL1-BIM inh 128.2, GLD-1 RNA inh 92.7, BCLXL inh 117.0, MEX-5 binding inconclusive, EBV gp42 block 72.1, eLon inh 52.8 | E coli Lon conf 19.8
CC(C)Cc1nnc(NC(=O)CCC(=O)N2CCC(C)CC2)s1	none (no result: EBV gp42 block)
C/C(=C\c1ccccc1)C(=O)Nc1ccc(S(=O)(=O)Nc2ncccn2)cc1	eLon inh 22.3 | E coli Lon conf inactive
O=C1C(N2CCOCC2)=Cc2cccc3cccc1c23	eLon inh 186 (no result: MCL1-BIM inh, GLD-1 RNA inh, BCLXL inh, MEX-5 binding, EBV gp42 block) | E coli Lon conf 195
COCCn1c2nc(=O)n(-c3ccccc3)c(=O)c-2nc2ccccc21	eLon inh active (no result: MCL1-BIM inh, GLD-1 RNA inh, BCLXL inh, MEX-5 binding, EBV gp42 block) | E coli Lon conf active
COc1cccc(-c2nc(-c3ccccn3)no2)c1OC	none
CCCNS(=O)(=O)c1ccc2c(c1)n(C)c(=O)n2C	eLon inh 16 | E coli Lon conf inactive
CCOC(=O)N1CCN(Cc2ccccc2F)CC1	none
Cc1ncc(CN2CCC(CO)(CCc3ccccc3)CC2)s1	none
O=C(NCCc1ccc(Cl)cc1)C1CCN(C(=O)c2sccc2-n2cccc2)CC1	none
Nc1[nH]c(C(=O)c2ccccc2)c(-c2cccnc2)c1C(=O)NCCc1ccc(Cl)cc1Cl	eLon inh active (no result: MCL1-BIM inh, GLD-1 RNA inh, BCLXL inh, MEX-5 binding, EBV gp42 block) | E coli Lon conf inactive
N#Cc1cc2cc3c(cc2nc1SCC(=O)N1CCCC1)OCCO3	none (no result: EBV gp42 block)
COc1ccccc1CC(=O)NCc1csc(-c2cccs2)n1	none
CC1C2NC(=O)N(Cc3ccccc3)C1(C)Oc1ccccc12 (configuration not stated)	none
CC(NC(=O)c1ccccc1Cl)C1CC2CCC1C2 (configuration not stated)	eLon inh 17 (no result: EBV gp42 block) | E coli Lon conf inactive
CCOC(=O)N1CCN(C(=O)c2oc3ccc(S(=O)(=O)N(CC)CC)cc3c2C)CC1	none (no result: EBV gp42 block)
CCN(CC(=O)NCc1cccs1)C(=O)c1ccc(S(=O)(=O)Nc2ccccc2)cc1	none (no result: EBV gp42 block)
COc1cc2ccnc(Cc3cccc(OC)c3OC)c2cc1OC	none
COc1ccc(CCNC(=O)CCNC(=O)c2ccco2)cc1OC	eLon inh 22 (no result: EBV gp42 block) | E coli Lon conf inactive
O=C1C=C(N2CCOCC2)c2cccc3cccc1c23	eLon inh 183 (no result: MCL1-BIM inh, GLD-1 RNA inh, BCLXL inh, MEX-5 binding, EBV gp42 block) | E coli Lon conf inactive
CC(NC(=O)C12CC3CC(C)(CC(C)(C3)C1)C2)c1ccncc1 (configuration not stated)	none (no result: EBV gp42 block)
O=C1C=C(N2CCOCC2)c2ccccc2C1=O	none (no result: EBV gp42 block)
CC(=O)Oc1c(-c2ccc(Br)o2)oc2ccccc2c1=O	none (no result: EBV gp42 block)

High-throughput results (PubChem)
